The list is not random: actives were taken first. Their share in the collection is about 17%.
HT1080 IDH1KD tx = HT-1080 IDH1 knockdown cell toxicity (counter line). HT-1080 IDH1 knockdown viability, ATP luminescence, 48 h. Potency, µM (highest dose often 46.1 µM), for the others: at the top dose activity, negative = toxicity, actives largely listed as cytotoxic. hit rate 2% among 360,000. AID 686971;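 further: 0% = DMSO wells and -100% = cell-free medium wells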
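In this qHTS, HT-1080 cells depleted of IDH1 are exposed for 48 h at 37 °C to compound titrations. Toxicity is scored from CellTiter-Glo luminescence, with DMSO as full viability and medium alone as none.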
TGFb SMAD3 inh = inhibitors of TGF-b signaling; AID 588855; Potency, µM (top dose mostly 46.1 µM), without a hit: at the highest dose activity, negative = inhibition, usual class: inhibitors; HepG2 CAGA-GFP TGF-b/SMAD3 reporter, GFP fluorescence, 18 h; TGF-beta stimulated, 500 pg/mL final; hit rate 1.2% among 410,000; further: on the % scale 0 is the no-effect control and ±100 the full control effect; nearly all actives have a fitted effect of over 65% in size
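Cell-based qHTS in HEPG2 carrying a CAGA-GFP Smad reporter; compounds added before 500 pg/mL final TGF-beta, 18 h incubation at 37 degrees C, GFP fluorescence quantified per cell by imaging cytometry.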
HepG2 tox = HepG2 cytotoxicity, counter-screen for TGF-b inhibitors; HepG2 CAGA-GFP viability, ATP luminescence, 18 h; Potency, µM (titrated, usually from 46.1 µM), inactives show top-dose activity change, negative = cytotoxicity, most hits filed as cytotoxic; hit rate 0.76% among 410,000; AID 588856
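CellTiter-Glo luminescence gave cytotoxicity after 18 hours at 37 degrees C. The cells were HepG2 CAGA-GFP in 1% FBS DMEM, stimulated with 500 pg/mL TGF-beta after compound addition. %Activity was normalised to no-cell wells (complete cell-killing) and DMSO (no toxicity), and curves were fitted and classified.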
TDP1 cell CPT = growth inhibition of DT40 Tdp1-/-;hTDP1 cells with camptothecin (screen for TDP1 inhibitors) | chicken DT40 Tdp1-/-;hTDP1 cells + 20 nM CPT, ATP luminescence, 48 h | Potency, µM (titrated, usually from 46.2 µM), for the others: at the top dose activity change, negative = growth inhibition, usual class: inhibitors | hit rate 12% among 420,000; further: on the % scale 0 is the no-effect control and ±100 the full control effect; nearly all actives have a fitted effect of over 55% in size
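Chicken DT40 Tdp1-/- cells complemented with human TDP1, 400 cells/well, exposed to compounds plus 20 nM camptothecin for at least 48 h at 37 C; viability read as ATP content by CellTiter-Glo luminescence.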
TDP1 cell noCPT = qHTS for Inhibitors of human tyrosyl-DNA phosphodiesterase 1 (TDP1): qHTS in cells in absence of CPT | Potency, µM (doses to about 46.2 µM), for inactives: at the top dose activity change, negative = growth inhibition, hits mostly inhibitors | DT40 Tdp1-/- hTDP1 cells, no CPT, ATP luminescence, 48 h | AID 686978, 2013 | hit rate 15% among 420,000; further: on the % scale 0 is the no-effect control and ±100 the full control effect; nearly all actives have a fitted effect of over 55% in size
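Compound effects on proliferation are scored in DT40 Tdp1-/-;hTDP1 cells in the absence of CPT. ATP levels (CellTiter-Glo luminescence) are recorded after a ≥48 hr, 37 °C incubation.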
HT1080-NT tox = kills 2HG-producing HT-1080-NT fibrosarcoma cells. Potency, µM (series often up to 46.1 µM), for the others: at the top dose activity, negative = less viability, usual class: cytotoxic. HT-1080-NT fibrosarcoma viability, CellTiter-Glo ATP luminescence, 48 h. hit rate 1.6% among 360,000. AID 686970;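 further: NT is the 2HG producing partner of a matched IDH1 knockdown line; 0% = DMSO-treated cells and -100% = media-only wells without cells; nearly all actives have a fitted effect of over 55% in size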
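Viability of the 2HG-overproducing fibrosarcoma line after 48 hours of compound exposure at 37 degrees C was determined by luminescence with CellTiter-Glo, and concentration-effect curves were then fitted and categorized.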
An asterisk follows results filed as active; ? = inconclusive; nt = no result shown; ! = repeats disagree; [ ] = another dose, or the depositor's remark. The call rests on the fitted dose curve; in most records, active means well fitted curve in the direction sought with a large enough effect; inconclusive means small, poorly fitted or top-dose-only effect, or another doubt; inactive means no such curve, though single readings can be large; an effect the other way counts as inactive or inconclusive. Potency means the concentration at half of the fitted maximal effect.

SMILES	HT1080 IDH1KD tx	TGFb SMAD3 inh	HepG2 tox	TDP1 cell CPT	TDP1 cell noCPT	HT1080-NT tox
O=C1/C(=C/c2cccc(Cl)c2)SC(=S)N1CCC(=O)N1CCCCC1CCO (stereo not drawn)	-0.2%	-28.7%	-27.8%	?	?	-12.5%
O=C(Cn1ccc(=O)[nH]c1=O)Nc1ccc(O)c([N+](=O)[O-])c1	15.5%	-1.0%	-5.1%	-2.0%	-0.1%	11.1%
Cc1ccc(C)c(N(CC(=O)NC2CCCCC2)C(=O)c2csnn2)c1	3.9%	-1.7%	17.5%	4.5%	-21.2%	1.5%
CC(=NNC(=S)N1CCN(C2CCCCCC2)CC1)c1ccccn1	?	?	-79.3%	0.0651µM*	0.0366µM*	20.6µM*
CCCC[n+]1c(/C=C/c2c(OC)cc(OC)cc2OC)ccc2ccccc21	nt	60.5%	-49.0%	0.316µM*	0.0891µM*	nt
O=C(CSc1n[nH]c(-c2ccncc2)n1)Nc1ccc(F)cc1	9.3%	?	7.8%	-5.2%	-19.7%	?
CCOc1ccc(N2CC(c3nc4ccccc4n3Cc3cccc(Cl)c3)CC2=O)cc1 (stereo not drawn)	nt	?	-37.3%	?	16.4µM*	nt
CCOc1ccccc1NC(=O)c1nc(SC(C)C)ncc1Cl	nt	-11.5%	-11.4%	?	18.4µM*	nt
CCCN(CC)C(CC)C(=O)Nc1c(C)cccc1C (stereo not drawn)	nt	nt	nt	0.4%	-13.0%	nt
O=C(O)c1cc(C(=O)O)c(-c2ccccc2)c(C(=O)O)c1	20.5%	?	-4.8%	-7.5%	-6.0%	6.7%
O=C(/C=C/c1ccc(-c2ccc(F)cc2)o1)N1CCCC1	-7.9%	-17.6%	-14.8%	?	20.6µM*	-14.0%
CC1(c2cccc(Br)c2)NC(=O)N(CC(=O)c2ccc3c(c2)OCO3)C1=O (stereo not drawn)	-2.5%	0.8%	-27.6%	-22.1%	-18.4%	-2.8%
CN(C)C(=O)CCc1ccc2c3c([nH]c2c1)[C@]1(C)[C@@H](C(=O)N2CCOCC2)C[C@H](CC(=O)NCCCn2ccnc2)C(=O)N1CC3	13.3%	10.2%	-3.6%	-1.4%	11.7%	13.2%
CCCCCCNC(=O)N1C/C=C\C(c2ccc(OC)cc2)N(Cc2ccc(F)cc2)C(=O)C1 (stereo not drawn)	-4.6%	?	-23.3%	?	23.1µM*	0.1%
CN(C)S(=O)(=O)c1ccc(-c2csc(N/N=C/c3ccc(O)cc3)n2)cc1	4.11µM*	?	12.6µM*	0.92µM*	0.651µM*	9.2µM*
OC[C@H]1O[C@@H](O[C@H]2[C@H](O)[C@@H](O)[C@H](O)O[C@@H]2CO)[C@H](O)[C@@H](O)[C@@H]1O	nt	nt	nt	18.5%	-13.3%	nt
O=C(NNC(=O)C1CCN(Cc2ccc(Cl)c(Cl)c2)CC1)c1cccs1	-15.0%	?	-44.7%	-1.2%	16.4µM*	-18.5%
COC(=O)COc1ccc(-c2ccc(F)cc2)cc1C=O	-3.7%	-5.7%	7.4%	?	?	-26.2%
CCOc1ccc(NC(=S)N(CCCN2CCOCC2)Cc2cn(C)c3ccccc23)cc1	-8.3%	-1.8%	-33.2%	?	14.6µM*	-11.2%
COc1ccc(Cn2c(SCc3ccc(C(=O)NC(C)c4ccccc4)cc3)nc3cccnc32)cc1 (stereo not drawn)	nt	-6.7%	-33.4%	-0.3%	?	nt
Cc1ccc(C)n1-c1nnc(N2CCC(C(=O)NCCCN3CC(C)CC(C)C3)CC2)s1 (stereo not drawn)	-15.7%	-6.9%	-3.5%	?	-18.4%	-6.5%
Cc1nc(NC(=O)C2CC2)sc1C(=O)Nc1ccccc1	-25.3%	11.3%	-10.8%	-20.3%	-28.6%	-21.9%
CCOC(=O)CN(c1sc(C)c(C)c1C(=O)OCC)S(=O)(=O)c1ccc(C)cc1	-17.7%	-4.5%	-13.5%	?	14.6µM*	-11.3%
CCCN1CCN(CC(=O)NCC(=O)Nc2cccc(C)c2C)CC1	-3.4%	-3.8%	-1.7%	-8.5%	-23.5%	10.5%
CC(C)(C)c1cc(CCC(=O)NCc2ccccn2)cc(C(C)(C)C)c1O	-0.8%	-3.5%	-42.7%	?	-17.8%	1.2%
Cc1ccc(NC(=O)CN2C(=O)C(c3ccc(F)cc3)=NC23CCCCC3)c(C)c1	nt	nt	-30.1%	?	?	nt
O=C(C#Cc1ccccc1)NCc1ccccc1F	6.1%	?	-33.9%	?	?	-3.1%
COc1ccccc1NC(=O)c1ccccc1-c1nc(-c2ccccc2OC)no1	?	-2.8%	-16.7%	14.1µM*	6.31µM*	-14.9%
COc1cc(CNCc2cc3ccc(F)cc3nc2N2CCOCC2)cc(OC)c1OC	nt	nt	nt	-9.7%[9.04 µM]	-22.9%	nt
Cc1ccc(Cn2c(C(CO)Nc3nc(-c4ccc(Cl)c([N+](=O)[O-])c4)cs3)nc3ccccc32)cc1 (stereo not drawn)	-26.5%	15.8µM*	-40.0%	?	?	?

Source: PubChem (National Center for Advancing Translational Sciences (NCATS))
